The supplement of paper PMC4466140

Experiments:
Assay in all cases: SPOT peptide array binding signal intensity (averaged, normalized) (arbitrary units (background-subtracted, floor 0; scale differs between SH3 domains)); higher = stronger binding of the SH3 domain to the peptide
SpBzz1-D2 = biological target: SpBzz1-D2
Procedure, shortened: (§1)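 Four yeast species supplied the SH3 domains, which were expressed as GST fusions in E. coli BL21(DE3) and purified on glutathione Sepharose. Incubation with cellulose membranes carrying synthetic 15-mer peptides, cysteines exchanged for serines, ran overnight at 4°C at 10 μg/ml in TBS-based blocking buffer. Binding signal is reported as normalized, background-subtracted spot intensity averaged over replicates, in arbitrary units not shared between domains.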

SpCyk3 = biological target: SpCyk3
Procedure, shortened: as §1

SpHof1 = biological target: SpHof1
Procedure, shortened: as §1

SpHof1-2 = biological target: SpHof1-2
Procedure, shortened: as §1

SpHof1-3 = biological target: SpHof1-3
Procedure, shortened: as §1

SpHse1 = biological target: SpHse1
Procedure, shortened: as §1

SpLsb1 = biological target: SpLsb1
Procedure, shortened: as §1

SpLsb4 = biological target: SpLsb4
Procedure, shortened: as §1

SpMyo1 = biological target: SpMyo1
Procedure, shortened: as §1

SpNbp2 = biological target: SpNbp2
Procedure, shortened: as §1

SpPex13 = biological target: SpPex13
Procedure, shortened: as §1

SpRvs167 = biological target: SpRvs167
Procedure, shortened: as §1

SpSla1-D1-D2 = biological target: SpSla1-D1-D2
Procedure, shortened: as §1

SpSla1-D3 = biological target: SpSla1-D3
Procedure, shortened: as §1

AgAbp1 = biological target: AgAbp1
Procedure, shortened: as §1

AgBbc1 = biological target: AgBbc1
Procedure, shortened: as §1

AgBem1-D1 = biological target: AgBem1-D1
Procedure, shortened: as §1

AgBzz1-D1 = biological target: AgBzz1-D1
Procedure, shortened: as §1

AgBzz1-D2 = biological target: AgBzz1-D2
Procedure, shortened: as §1

AgCyk3 = biological target: AgCyk3
Procedure, shortened: as §1

AgFus1 = biological target: AgFus1
Procedure, shortened: as §1

AgHof1 = biological target: AgHof1
Procedure, shortened: as §1

AgHse1 = biological target: AgHse1
Procedure, shortened: as §1

AgLsb1 = biological target: AgLsb1
Procedure, shortened: as §1

AgLsb4 = biological target: AgLsb4
Procedure, shortened: as §1

AgMyo5 = biological target: AgMyo5
Procedure, shortened: as §1

AgNbp2 = biological target: AgNbp2
Procedure, shortened: as §1

AgRvs167 = biological target: AgRvs167
Procedure, shortened: as §1

AgSho1 = biological target: AgSho1
Procedure, shortened: as §1

AgSla1-D1-D2 = biological target: AgSla1-D1-D2
Procedure, shortened: as §1

AgSla1-D3 = biological target: AgSla1-D3
Procedure, shortened: as §1

CaAbp1-D1 = biological target: CaAbp1-D1
Procedure, shortened: as §1

CaAbp1-D2 = biological target: CaAbp1-D2
Procedure, shortened: as §1

CaBbc1 = biological target: CaBbc1
Procedure, shortened: as §1

CaBem1-D1 = biological target: CaBem1-D1
Procedure, shortened: as §1

CaBzz1-D1 = biological target: CaBzz1-D1
Procedure, shortened: as §1

CaBzz1-D2 = biological target: CaBzz1-D2
Procedure, shortened: as §1

CaCyk3 = biological target: CaCyk3
Procedure, shortened: as §1

CaFus1 = biological target: CaFus1
Procedure, shortened: as §1

CaHof1 = biological target: CaHof1
Procedure, shortened: as §1

CaHse1 = biological target: CaHse1
Procedure, shortened: as §1

CaLsb1 = biological target: CaLsb1
Procedure, shortened: as §1

CaLsb4 = biological target: CaLsb4
Procedure, shortened: as §1

CaMyo5 = biological target: CaMyo5
Procedure, shortened: as §1

CaNbp2 = biological target: CaNbp2
Procedure, shortened: as §1

CaRvs167 = biological target: CaRvs167
Procedure, shortened: as §1

CaRvs167-3 = biological target: CaRvs167-3
Procedure, shortened: as §1

CaSho1 = biological target: CaSho1
Procedure, shortened: as §1

CaSla1-D1-D2 = biological target: CaSla1-D1-D2
Procedure, shortened: as §1

CaSla1-D3 = biological target: CaSla1-D3
Procedure, shortened: as §1

ScAbp1 = biological target: ScAbp1
Procedure, shortened: as §1

ScBbc1 = biological target: ScBbc1
Procedure, shortened: as §1

ScBem1-D1 = biological target: ScBem1-D1
Procedure, shortened: as §1

ScBzz1-D1 = biological target: ScBzz1-D1
Procedure, shortened: as §1

ScBzz1-D2 = biological target: ScBzz1-D2
Procedure, shortened: as §1

ScCyk3 = biological target: ScCyk3
Procedure, shortened: as §1

ScFus1 = biological target: ScFus1
Procedure, shortened: as §1

ScHof1 = biological target: ScHof1
Procedure, shortened: as §1

ScHse1 = biological target: ScHse1
Procedure, shortened: as §1

ScLsb1 = biological target: ScLsb1
Procedure, shortened: as §1

ScLsb2 = biological target: ScLsb2
Procedure, shortened: as §1

ScLsb3 = biological target: ScLsb3
Procedure, shortened: as §1

ScLsb4 = biological target: ScLsb4
Procedure, shortened: as §1

ScMyo3 = biological target: ScMyo3
Procedure, shortened: as §1

ScMyo5 = biological target: ScMyo5
Procedure, shortened: as §1

ScNbp2 = biological target: ScNbp2
Procedure, shortened: as §1

ScPex13 = biological target: ScPex13
Procedure, shortened: as §1

ScRvs167 = biological target: ScRvs167
Procedure, shortened: as §1

ScSho1 = biological target: ScSho1
Procedure, shortened: as §1

ScSla1-D1-D2 = biological target: ScSla1-D1-D2
Procedure, shortened: as §1

ScSla1-D3 = biological target: ScSla1-D3
Procedure, shortened: as §1

SpAbp1-D1 = biological target: SpAbp1-D1
Procedure, shortened: as §1

SpBbc1 = biological target: SpBbc1
Procedure, shortened: as §1

SpBzz1-D1 = biological target: SpBzz1-D1
Procedure, shortened: as §1

HRRRRVFSIPSLKSI
SPOT peptide array binding signal intensity (SpBzz1-D2): 0.5
SPOT peptide array binding signal intensity (SpCyk3): 6
SPOT peptide array binding signal intensity (SpHof1): 322
SPOT peptide array binding signal intensity (SpHof1-2): 51.2
SPOT peptide array binding signal intensity (SpHof1-3): 622
SPOT peptide array binding signal intensity (SpHse1): 997
SPOT peptide array binding signal intensity (SpLsb1): 11
SPOT peptide array binding signal intensity (SpLsb4): 372
SPOT peptide array binding signal intensity (SpMyo1): 8.25
SPOT peptide array binding signal intensity (SpNbp2): 1660
SPOT peptide array binding signal intensity (SpPex13): 21
SPOT peptide array binding signal intensity (SpRvs167): 55.8
SPOT peptide array binding signal intensity (SpSla1-D1-D2): ≤ 0
SPOT peptide array binding signal intensity (SpSla1-D3): 30

FPGKKSPRLPHRNKK
SPOT peptide array binding signal intensity (AgAbp1): 2580
SPOT peptide array binding signal intensity (AgBbc1): 61.9
SPOT peptide array binding signal intensity (AgBem1-D1): 47.5
SPOT peptide array binding signal intensity (AgBzz1-D1): 50
SPOT peptide array binding signal intensity (AgBzz1-D2): 33.5
SPOT peptide array binding signal intensity (AgCyk3): ≤ 0
SPOT peptide array binding signal intensity (AgFus1): 6.5
SPOT peptide array binding signal intensity (AgHof1): 35.8
SPOT peptide array binding signal intensity (AgHse1): 82.5
SPOT peptide array binding signal intensity (AgLsb1): ≤ 0
SPOT peptide array binding signal intensity (AgLsb4): 1270
SPOT peptide array binding signal intensity (AgMyo5): ≤ 0
SPOT peptide array binding signal intensity (AgNbp2): 87.2
SPOT peptide array binding signal intensity (AgRvs167): 12
SPOT peptide array binding signal intensity (AgSho1): 33
SPOT peptide array binding signal intensity (AgSla1-D1-D2): 144
SPOT peptide array binding signal intensity (AgSla1-D3): 13.5
SPOT peptide array binding signal intensity (CaAbp1-D1): 2250
SPOT peptide array binding signal intensity (CaAbp1-D2): 2660
SPOT peptide array binding signal intensity (CaBbc1): 372
SPOT peptide array binding signal intensity (CaBem1-D1): 49.8
SPOT peptide array binding signal intensity (CaBzz1-D1): 167
SPOT peptide array binding signal intensity (CaBzz1-D2): 126
SPOT peptide array binding signal intensity (CaCyk3): 4.75
SPOT peptide array binding signal intensity (CaFus1): 232
SPOT peptide array binding signal intensity (CaHof1): ≤ 0
SPOT peptide array binding signal intensity (CaHse1): 5.12
SPOT peptide array binding signal intensity (CaLsb1): 0.25
SPOT peptide array binding signal intensity (CaLsb4): 4250
SPOT peptide array binding signal intensity (CaMyo5): ≤ 0
SPOT peptide array binding signal intensity (CaNbp2): 216
SPOT peptide array binding signal intensity (CaRvs167): 247
SPOT peptide array binding signal intensity (CaRvs167-3): 7.25
SPOT peptide array binding signal intensity (CaSho1): 152
SPOT peptide array binding signal intensity (CaSla1-D1-D2): 332
SPOT peptide array binding signal intensity (CaSla1-D3): ≤ 0
SPOT peptide array binding signal intensity (ScAbp1): 918
SPOT peptide array binding signal intensity (ScBbc1): 15.5
SPOT peptide array binding signal intensity (ScBem1-D1): 7
SPOT peptide array binding signal intensity (ScBzz1-D1): 9.5
SPOT peptide array binding signal intensity (ScBzz1-D2): 4.25
SPOT peptide array binding signal intensity (ScCyk3): 12.5
SPOT peptide array binding signal intensity (ScFus1): ≤ 0
SPOT peptide array binding signal intensity (ScHof1): ≤ 0
SPOT peptide array binding signal intensity (ScHse1): 473
SPOT peptide array binding signal intensity (ScLsb1): 47.1
SPOT peptide array binding signal intensity (ScLsb2): 0.5
SPOT peptide array binding signal intensity (ScLsb3): 3120
SPOT peptide array binding signal intensity (ScLsb4): 1170
SPOT peptide array binding signal intensity (ScMyo3): ≤ 0
SPOT peptide array binding signal intensity (ScMyo5): ≤ 0
SPOT peptide array binding signal intensity (ScNbp2): 186
SPOT peptide array binding signal intensity (ScPex13): 393
SPOT peptide array binding signal intensity (ScRvs167): 714
SPOT peptide array binding signal intensity (ScSho1): 322
SPOT peptide array binding signal intensity (ScSla1-D1-D2): 570
SPOT peptide array binding signal intensity (ScSla1-D3): 5.25
SPOT peptide array binding signal intensity (SpAbp1-D1): 756
SPOT peptide array binding signal intensity (SpBbc1): 0.875
SPOT peptide array binding signal intensity (SpBzz1-D1): 208
SPOT peptide array binding signal intensity (SpBzz1-D2): 0.125
SPOT peptide array binding signal intensity (SpCyk3): 1.53e-05
SPOT peptide array binding signal intensity (SpHof1): 15.2
SPOT peptide array binding signal intensity (SpHof1-2): 19.8
SPOT peptide array binding signal intensity (SpHof1-3): 270
SPOT peptide array binding signal intensity (SpHse1): 142
SPOT peptide array binding signal intensity (SpLsb1): 17.9
SPOT peptide array binding signal intensity (SpLsb4): 2700
SPOT peptide array binding signal intensity (SpMyo1): 4.25
SPOT peptide array binding signal intensity (SpNbp2): 176
SPOT peptide array binding signal intensity (SpPex13): 6.5
SPOT peptide array binding signal intensity (SpRvs167): 833
SPOT peptide array binding signal intensity (SpSla1-D1-D2): 5
SPOT peptide array binding signal intensity (SpSla1-D3): 13
